This is part of a sample that, as a whole, favours compounds with a hit. Of some 79,000 tested, about 15% had one in any assay. Activity calls are given as the source filed them. Cut-off read from the data, not from the text of the source: active = growth inhibition above about 70%; inactive = the rest.

The nature of one assay: NCI Yeast Anticancer Drug Screen. Data for the sgs1 mgt1 strain (AID 161).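 Note: 0% = growth of cultures given vehicle only.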 As to conditions: S. cerevisiae sgs1 mgt1 strain, at 50.0 µM, stronger effect = higher value. The essentials:
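Genetically altered yeast, compound exposure, growth inhibition relative to vehicle.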
With `COC(=O)/C=C(/C(=O)OC)N(O)C(=O)CN1C(=O)c2ccccc2C1=O`, the growth inhibition was -18.7% (inactive).
Consider `Cc1ccc(N=c2cc(-c3ccccc3)oc3ccccc23)cc1`, for which the growth inhibition was 11.7% (inactive).
The same measure, in the same setting: with `COc1ccc2c(c1)C(N)CC2=O` (stereo not given) the figure was 0.75% (inactive).
Still for that read-out and setting: under `COc1ccc(/C=C2\C(=O)N(C(=O)Cc3ccccc3)N=C2C)cc1OC` stands -59.1% (inactive); under `C=C(C)c1ccc(C(=C)C)cc1`, -38.2% (inactive); under `NC(=O)CN1CC(C2=C(O)CN(CC(N)=O)C2=O)=CC1=O`, -10.1% (inactive).
On the same count and under the same terms, under `CC(O)C(=O)NN` (stereo not given) stands -4.95% (inactive).
As for `CCCCOc1cc2c(cc1C(C)c1ccccc1)OCO2` (stereo not given), the growth inhibition is -4.05% (inactive).
With `C=CCO[Si](OCC=C)(OCC=C)OCC=C`, the growth inhibition was -6.2% (inactive).
The same measure, in the same setting: under `NCCN1C(=O)c2ccccc2C1(O)c1ccc(Cl)cc1` (stereo not given) stands -7% (inactive).
`CCCCSc1nc2c([nH]1)c(=O)n(C)c(=O)n2C`: the growth inhibition was 4.3% (inactive).
On the same count and under the same terms, with `O=C(O)CSc1n[nH]c(-c2ccc(O)cc2)n1` the figure was -7.5% (inactive); with `CCOC(=O)c1ccc(NC(=O)/C=C/C(=O)O)cc1`, -2.9% (inactive); with `CN1CCC=C(COC(=O)C(C)(C)C)C1`, -10.9% (inactive).
Same read-out and setting: with `COc1ccc2nc3cc(Cl)ccc3c(Sc3ccc(NC(C)=O)cc3)c2c1` the figure was -2.5% (inactive); with `CC(C)C(=O)Nc1ccc(Cl)c(Cl)c1`, 44.3% (inactive).
Same read-out and setting: under `O=C(c1ccccc1)[C@@H]1C[C@H](Sc2ccccc2)c2cc(Cl)ccc2N1` stands 4.1% (inactive); under `NCCCNCCCCNC(=O)C(O)NC(=O)CC(O)CCCCN=C(N)N` (stereo not given), -22.7% (inactive); under `CCCCC1(NN=C2CCCCC2)C(=O)N(c2ccccc2)N(c2ccccc2)C1=O`, -0.4% (inactive).
On to `C=Cc1ccccc1N=NC(C(=O)OC)=P(c1ccccc1)(c1ccccc1)c1ccccc1`, for which the growth inhibition was -1.2% (inactive).
`CC(C)COC1=CC(=O)c2ccccc2C1=O`: the growth inhibition was 18.6% (inactive).
The same measure, in the same setting: under `CC(=O)Cc1ccc([N+](=O)[O-])cc1` stands -15.9% (inactive).
Consider `c1cc2c3c(cccc3c1)N=S=N2`, for which the growth inhibition is 10.1% (inactive).
On the same count and under the same terms, under `O=C1NC(Cc2c[nH]c3ccccc23)C(=O)N2CCCC12` (stereo not given) stands -7% (inactive); under `N#C/C(=C\c1cccs1)C(=O)c1ccco1`, 24.1% (inactive); under `C=CCNCC(O)C(F)(F)C(F)(F)C(F)(F)C(F)(F)C(F)(F)C(F)(F)F` (stereo not given), 32.1% (inactive).
Same read-out and setting: with `CSc1cc(Cl)c(C)cc1S(=O)(=O)NC(=O)NNc1ccccn1` the figure was 8.15% (inactive); with `NC(=O)CNCC1Cc2ccccc21` (stereo not given), 0.1% (inactive).
Same read-out and setting: with `Nc1ccc2ccccc2c1N=Nc1ccc(/C=C/c2ccc(N=Nc3c(N)ccc4ccccc34)cc2S(=O)(=O)O)c(S(=O)(=O)O)c1` the figure was 62% (inactive); with `COc1ccc(CNc2ccccc2)cc1`, 3.65% (inactive); with `CC1CCN(CCOC(=O)c2ccc(OC(C)C)cc2)C1` (stereo not given), 24.4% (inactive).
For the molecule `O=C(CO)CC(=O)C(=O)Nc1ccccc1`, the growth inhibition was 1.5% (inactive).
On the same count and under the same terms, with `O=C1CSC(c2ccc(C(F)(F)F)cc2)N1c1nncs1` (stereo not given) the figure was 29% (inactive); with `CC(=O)Nc1ccc(N(C)C)c(C)c1`, -1.85% (inactive).
As for `Cc1cc(NCCN(C)C)nc(Nc2ccc(Cl)cc2)n1`, the growth inhibition is 31.6% (inactive).
On the same count and under the same terms, with `O=C(c1nc2ccc([N+](=O)[O-])cc2[nH]c1=O)C(O)c1ccc([N+](=O)[O-])cc1` (stereo not given) the figure was 12.9% (inactive); with `NCC(=O)NCC(=O)NCC(=O)NCC(=O)NCC(=O)NCC(=O)O`, 0.4% (inactive); with `Nc1cnccn1`, 0.75% (inactive).
The same measure, in the same setting: with `Cc1csc2n(C)c(=O)c3ccccc3[n+]12` the figure was -20.4% (inactive).
On to `CSc1ncnc2ncn(C)c12`, for which the growth inhibition is 4.4% (inactive).

The next assay in a line: NCI Yeast Anticancer Drug Screen. Data for the cln2 rad14 strain (AID 165).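 Note: 0% = growth equal to vehicle treated cultures.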 As to conditions: S. cerevisiae cln2 rad14 strain, at 50.0 µM, stronger effect = higher value. The gist of the method: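 Compounds are applied to the cln2 rad14 yeast strain, and growth is then compared with that of vehicle-treated cultures to give inhibition.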
Take `COC(=O)/C=C(/C(=O)OC)N(O)C(=O)CN1C(=O)c2ccccc2C1=O`: the growth inhibition is -17.3% (inactive).
Same read-out and setting: with `Cc1ccc(N=c2cc(-c3ccccc3)oc3ccccc23)cc1` the figure was 3.7% (inactive); with `COc1ccc2c(c1)C(N)CC2=O` (stereo not given), 8.75% (inactive); with `COc1ccc(/C=C2\C(=O)N(C(=O)Cc3ccccc3)N=C2C)cc1OC`, -16.8% (inactive).
The same measure, in the same setting: with `C=C(C)c1ccc(C(=C)C)cc1` the figure was -3.9% (inactive).
Turning to `NC(=O)CN1CC(C2=C(O)CN(CC(N)=O)C2=O)=CC1=O`, the growth inhibition is -43.5% (inactive).
Same read-out and setting: with `CC(O)C(=O)NN` (stereo not given) the figure was -13.6% (inactive).
Same read-out and setting: under `CCCCOc1cc2c(cc1C(C)c1ccccc1)OCO2` (stereo not given) stands 2.8% (inactive); under `C=CCO[Si](OCC=C)(OCC=C)OCC=C`, 13.9% (inactive); under `NCCN1C(=O)c2ccccc2C1(O)c1ccc(Cl)cc1` (stereo not given), -4.6% (inactive).
In the case of `CCCCSc1nc2c([nH]1)c(=O)n(C)c(=O)n2C`, the growth inhibition is -34.5% (inactive).
Same read-out and setting: with `O=C(O)CSc1n[nH]c(-c2ccc(O)cc2)n1` the figure was 18.6% (inactive); with `CCOC(=O)c1ccc(NC(=O)/C=C/C(=O)O)cc1`, -3.3% (inactive).
Consider `CN1CCC=C(COC(=O)C(C)(C)C)C1`, for which the growth inhibition is 7.45% (inactive).
On the same count and under the same terms, with `COc1ccc2nc3cc(Cl)ccc3c(Sc3ccc(NC(C)=O)cc3)c2c1` the figure was 11.3% (inactive); with `CC(C)C(=O)Nc1ccc(Cl)c(Cl)c1`, 41.2% (inactive); with `O=C(c1ccccc1)[C@@H]1C[C@H](Sc2ccccc2)c2cc(Cl)ccc2N1`, 23.8% (inactive).
On the same count and under the same terms, under `NCCCNCCCCNC(=O)C(O)NC(=O)CC(O)CCCCN=C(N)N` (stereo not given) stands 16.8% (inactive).
Same read-out and setting: with `CCCCC1(NN=C2CCCCC2)C(=O)N(c2ccccc2)N(c2ccccc2)C1=O` the figure was -0.75% (inactive); with `C=Cc1ccccc1N=NC(C(=O)OC)=P(c1ccccc1)(c1ccccc1)c1ccccc1`, -6.75% (inactive); with `CC(C)COC1=CC(=O)c2ccccc2C1=O`, -1.05% (inactive).
As to `CC(=O)Cc1ccc([N+](=O)[O-])cc1`, the growth inhibition was -41.7% (inactive).
The same measure, in the same setting: under `c1cc2c3c(cccc3c1)N=S=N2` stands -62.6% (inactive).
On to `O=C1NC(Cc2c[nH]c3ccccc23)C(=O)N2CCCC12` (stereo not given), for which the growth inhibition was -6.5% (inactive).
Same read-out and setting: with `N#C/C(=C\c1cccs1)C(=O)c1ccco1` the figure was 25.2% (inactive); with `C=CCNCC(O)C(F)(F)C(F)(F)C(F)(F)C(F)(F)C(F)(F)C(F)(F)F` (stereo not given), -6.9% (inactive).
On the same count and under the same terms, with `CSc1cc(Cl)c(C)cc1S(=O)(=O)NC(=O)NNc1ccccn1` the figure was -2.05% (inactive); with `NC(=O)CNCC1Cc2ccccc21` (stereo not given), -16.4% (inactive); with `Nc1ccc2ccccc2c1N=Nc1ccc(/C=C/c2ccc(N=Nc3c(N)ccc4ccccc34)cc2S(=O)(=O)O)c(S(=O)(=O)O)c1`, 7.1% (inactive).
On the same count and under the same terms, under `COc1ccc(CNc2ccccc2)cc1` stands 10.6% (inactive); under `CC1CCN(CCOC(=O)c2ccc(OC(C)C)cc2)C1` (stereo not given), -10.5% (inactive); under `O=C(CO)CC(=O)C(=O)Nc1ccccc1`, 10.6% (inactive).
`O=C1CSC(c2ccc(C(F)(F)F)cc2)N1c1nncs1` (stereo not given): the growth inhibition was -1.45% (inactive).
Same read-out and setting: under `CC(=O)Nc1ccc(N(C)C)c(C)c1` stands -7.75% (inactive).
On the same count and under the same terms, under `Cc1cc(NCCN(C)C)nc(Nc2ccc(Cl)cc2)n1` stands -13.9% (inactive).
Still for that read-out and setting: with `O=C(c1nc2ccc([N+](=O)[O-])cc2[nH]c1=O)C(O)c1ccc([N+](=O)[O-])cc1` (stereo not given) the figure was 10.1% (inactive).
`NCC(=O)NCC(=O)NCC(=O)NCC(=O)NCC(=O)NCC(=O)O`: the growth inhibition was -38.6% (inactive).
Still for that read-out and setting: with `Nc1cnccn1` the figure was -4.3% (inactive); with `Cc1csc2n(C)c(=O)c3ccccc3[n+]12`, 4.65% (inactive); with `CSc1ncnc2ncn(C)c12`, -9.95% (inactive).

(Values after PubChem BioAssay (NCI).)
